“And” between values parts separate entries of the source, which are not always exact repeats. Equal values may be shown once. For part of these data: Measured potencies and affinities stand elsewhere.
Legend:
Set-up in all cases: scale not given: direction of the effect not stated beside the values
[1] = target: Protein translocase subunit SecA (Escherichia coli (strain K12)) (UniProt P10408); assay: Assay to Identify E. coli SecA ATPase Inhibitors; assay type: functional; details: 30 µM
[2] = target: T1, Ubiquitin-activating enzyme e1, putative (Leishmania donovani (strain BPK282A1)) (UniProt E9BSI1); assay: Leishmania donovani Ubiquitin Activating Enzyme (LdE1); assay type: functional; details: 30 µM
T1 sequence (whole entry): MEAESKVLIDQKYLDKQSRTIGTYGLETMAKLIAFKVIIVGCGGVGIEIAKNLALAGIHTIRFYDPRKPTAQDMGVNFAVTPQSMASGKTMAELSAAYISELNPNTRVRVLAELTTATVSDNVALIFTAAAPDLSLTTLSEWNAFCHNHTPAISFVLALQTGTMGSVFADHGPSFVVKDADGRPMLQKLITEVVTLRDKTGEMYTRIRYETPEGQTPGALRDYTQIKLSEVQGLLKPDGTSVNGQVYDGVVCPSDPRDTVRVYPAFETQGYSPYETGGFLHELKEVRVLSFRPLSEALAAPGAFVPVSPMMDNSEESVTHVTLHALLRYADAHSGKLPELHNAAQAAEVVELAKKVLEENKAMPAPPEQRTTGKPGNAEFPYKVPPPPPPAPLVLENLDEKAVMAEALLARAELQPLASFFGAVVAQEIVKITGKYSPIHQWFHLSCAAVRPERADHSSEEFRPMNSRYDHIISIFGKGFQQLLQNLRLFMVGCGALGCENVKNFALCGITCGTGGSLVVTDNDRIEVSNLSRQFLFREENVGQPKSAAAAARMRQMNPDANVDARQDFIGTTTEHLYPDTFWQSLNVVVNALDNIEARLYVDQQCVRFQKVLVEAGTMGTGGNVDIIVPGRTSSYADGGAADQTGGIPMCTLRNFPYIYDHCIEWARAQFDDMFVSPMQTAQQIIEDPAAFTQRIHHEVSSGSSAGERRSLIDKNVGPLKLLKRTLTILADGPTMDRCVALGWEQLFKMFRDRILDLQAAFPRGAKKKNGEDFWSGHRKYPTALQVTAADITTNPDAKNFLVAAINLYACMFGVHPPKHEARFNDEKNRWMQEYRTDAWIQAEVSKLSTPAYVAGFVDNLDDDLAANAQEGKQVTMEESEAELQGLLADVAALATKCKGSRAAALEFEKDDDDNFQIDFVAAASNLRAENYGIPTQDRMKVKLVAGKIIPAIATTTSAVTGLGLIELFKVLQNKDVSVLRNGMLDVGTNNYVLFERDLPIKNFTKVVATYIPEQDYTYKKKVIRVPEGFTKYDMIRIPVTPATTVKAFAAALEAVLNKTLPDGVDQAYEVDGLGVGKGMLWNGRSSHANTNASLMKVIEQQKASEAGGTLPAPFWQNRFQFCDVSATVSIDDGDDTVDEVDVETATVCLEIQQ

[3] = target: AMP-activated protein kinase, AMPK (Homo sapiens) (UniProt P54646+O43741+P54619+Q9UGJ0+Q9Y478+Q13131+Q9UGI9); assay: AMP-dependent Kinase enzyme assay. An in vitro enzyme assay that detects ADP turnover that is directly proportional to AMPK activity. This uses naive AMPK that is activated during the assay with MK-8722; assay type: functional; details: 30 µM
[4] = target: Sialic acid-binding Ig-like lectin 9 (Homo sapiens) (UniProt Q9Y336); assay: Hs-Siglec9 ALPHAscreen SOP 20170721; details: 10 µM
Sialic acid-binding Ig-like lectin 9 (Homo sapiens), sequence (Q9Y336 whole entry): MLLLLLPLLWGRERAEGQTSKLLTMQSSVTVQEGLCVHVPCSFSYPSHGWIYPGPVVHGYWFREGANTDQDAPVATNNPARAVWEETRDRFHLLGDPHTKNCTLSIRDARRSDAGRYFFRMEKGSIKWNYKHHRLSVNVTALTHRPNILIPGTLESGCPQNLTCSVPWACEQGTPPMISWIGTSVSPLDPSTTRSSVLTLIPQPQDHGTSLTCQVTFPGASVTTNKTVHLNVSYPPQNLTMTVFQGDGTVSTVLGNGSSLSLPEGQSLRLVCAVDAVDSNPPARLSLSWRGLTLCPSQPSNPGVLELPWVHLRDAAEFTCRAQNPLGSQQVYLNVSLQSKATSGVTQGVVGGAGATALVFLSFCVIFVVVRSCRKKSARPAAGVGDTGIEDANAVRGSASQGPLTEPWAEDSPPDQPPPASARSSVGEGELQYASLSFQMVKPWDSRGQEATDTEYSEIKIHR

Trypanosoma cruzi = assay: Trypanosoma cruzi phosphomannomutase and mannose-1-phosphate guanylyltransferase assay; assay type: functional; details: 10 µM
[5] = target: T2, Arginase-2, mitochondrial (Homo sapiens) (UniProt P78540); assay: in vitro enzyme assay to detect the production of urea directly proportional to the activity of Arginase II; assay type: functional; details: 33.3 µM; further: in the data most compounds retested in dose-response had high values
T2 sequence (whole entry): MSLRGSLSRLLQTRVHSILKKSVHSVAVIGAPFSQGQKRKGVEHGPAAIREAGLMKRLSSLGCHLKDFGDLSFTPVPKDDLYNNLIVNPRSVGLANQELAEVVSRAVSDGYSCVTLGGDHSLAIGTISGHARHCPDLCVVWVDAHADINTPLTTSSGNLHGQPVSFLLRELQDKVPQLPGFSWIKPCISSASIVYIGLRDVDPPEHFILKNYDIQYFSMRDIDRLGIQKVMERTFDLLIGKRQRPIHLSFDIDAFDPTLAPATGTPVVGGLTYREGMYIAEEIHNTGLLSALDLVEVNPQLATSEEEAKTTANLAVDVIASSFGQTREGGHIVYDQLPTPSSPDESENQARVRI

[6] = target: T3, Proteasome subunit beta (Trypanosoma cruzi) (UniProt O96673); assay: Trypanosoma cruzi proteasome chymotrypsin-like activity (TcProtChymo) assay.; further: in the data most compounds retested in dose-response had high values; assay type: functional; details: 9.37 µM
T3 sequence (whole entry): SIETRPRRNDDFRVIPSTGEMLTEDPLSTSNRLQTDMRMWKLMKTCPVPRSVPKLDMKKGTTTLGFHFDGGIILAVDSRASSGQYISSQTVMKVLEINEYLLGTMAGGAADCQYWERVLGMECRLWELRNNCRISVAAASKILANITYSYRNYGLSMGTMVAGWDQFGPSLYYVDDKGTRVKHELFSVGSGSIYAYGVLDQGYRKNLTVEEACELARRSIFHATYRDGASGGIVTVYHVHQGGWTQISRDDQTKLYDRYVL

N/A = assay: Trypanosoma cruzi proteasome luciferase counter-screen; assay type: functional; details: 9.37 µM
Homo sapiens = organism: Homo sapiens; assay: To identify inhibition of the IFN signalling (Jak-Stat) pathway via expression of an eGFP reporter gene under the control of an IFN-stimulated response element (ISRE) containing MxA promoter.; assay type: functional; details: 30 µM
[7] = target: T4, Tyrosyl-tRNA synthetase, putative (Trypanosoma cruzi (strain CL Brener)) (UniProt Q4DSP6); assay: Trypanosoma cruzi tyrosyl tRNA synthetase (TcYRS) _High Tyrosine SOP; assay type: functional; details: 30 µM; further: in the data most compounds retested in dose-response had high values
T4 sequence (whole entry): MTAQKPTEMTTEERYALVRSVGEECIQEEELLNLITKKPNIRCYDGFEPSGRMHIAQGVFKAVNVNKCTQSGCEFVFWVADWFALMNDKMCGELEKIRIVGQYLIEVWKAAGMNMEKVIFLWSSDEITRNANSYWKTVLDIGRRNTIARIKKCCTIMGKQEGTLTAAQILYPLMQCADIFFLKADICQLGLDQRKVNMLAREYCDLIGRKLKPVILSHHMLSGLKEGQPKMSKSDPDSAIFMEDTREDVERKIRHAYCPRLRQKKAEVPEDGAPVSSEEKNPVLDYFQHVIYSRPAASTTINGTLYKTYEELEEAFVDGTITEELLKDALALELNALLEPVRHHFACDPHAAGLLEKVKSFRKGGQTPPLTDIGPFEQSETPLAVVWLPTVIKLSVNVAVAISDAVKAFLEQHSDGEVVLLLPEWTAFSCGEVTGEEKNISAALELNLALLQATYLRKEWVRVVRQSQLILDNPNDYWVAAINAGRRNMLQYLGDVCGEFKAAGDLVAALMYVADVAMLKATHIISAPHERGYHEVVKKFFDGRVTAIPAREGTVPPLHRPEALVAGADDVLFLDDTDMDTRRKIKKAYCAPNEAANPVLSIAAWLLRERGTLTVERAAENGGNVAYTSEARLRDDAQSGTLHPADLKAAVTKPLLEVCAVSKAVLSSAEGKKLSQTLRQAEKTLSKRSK

[8] = target: T4, Tyrosyl-tRNA synthetase, putative (Trypanosoma cruzi (strain CL Brener)); assay: Trypanosoma cruzi tyrosyl tRNA synthetase (TcYRS) SOP; assay type: functional; details: 30 µM
[9] = target: Chromo domain-containing protein 1 (Saccharomyces cerevisiae (strain ATCC 204508 / S288c) (Baker's yeast)) (UniProt P32657); assay: ScCHD-1 Enzyme Inhibition Assay; assay type: functional; details: 30 µM; further: in the data most compounds retested in dose-response had high values
Chromo domain-containing protein 1 (Saccharomyces cerevisiae (strain ATCC 204508 / S288c) (Baker's yeast)), sequence (P32657 whole entry, the tested form may be a part): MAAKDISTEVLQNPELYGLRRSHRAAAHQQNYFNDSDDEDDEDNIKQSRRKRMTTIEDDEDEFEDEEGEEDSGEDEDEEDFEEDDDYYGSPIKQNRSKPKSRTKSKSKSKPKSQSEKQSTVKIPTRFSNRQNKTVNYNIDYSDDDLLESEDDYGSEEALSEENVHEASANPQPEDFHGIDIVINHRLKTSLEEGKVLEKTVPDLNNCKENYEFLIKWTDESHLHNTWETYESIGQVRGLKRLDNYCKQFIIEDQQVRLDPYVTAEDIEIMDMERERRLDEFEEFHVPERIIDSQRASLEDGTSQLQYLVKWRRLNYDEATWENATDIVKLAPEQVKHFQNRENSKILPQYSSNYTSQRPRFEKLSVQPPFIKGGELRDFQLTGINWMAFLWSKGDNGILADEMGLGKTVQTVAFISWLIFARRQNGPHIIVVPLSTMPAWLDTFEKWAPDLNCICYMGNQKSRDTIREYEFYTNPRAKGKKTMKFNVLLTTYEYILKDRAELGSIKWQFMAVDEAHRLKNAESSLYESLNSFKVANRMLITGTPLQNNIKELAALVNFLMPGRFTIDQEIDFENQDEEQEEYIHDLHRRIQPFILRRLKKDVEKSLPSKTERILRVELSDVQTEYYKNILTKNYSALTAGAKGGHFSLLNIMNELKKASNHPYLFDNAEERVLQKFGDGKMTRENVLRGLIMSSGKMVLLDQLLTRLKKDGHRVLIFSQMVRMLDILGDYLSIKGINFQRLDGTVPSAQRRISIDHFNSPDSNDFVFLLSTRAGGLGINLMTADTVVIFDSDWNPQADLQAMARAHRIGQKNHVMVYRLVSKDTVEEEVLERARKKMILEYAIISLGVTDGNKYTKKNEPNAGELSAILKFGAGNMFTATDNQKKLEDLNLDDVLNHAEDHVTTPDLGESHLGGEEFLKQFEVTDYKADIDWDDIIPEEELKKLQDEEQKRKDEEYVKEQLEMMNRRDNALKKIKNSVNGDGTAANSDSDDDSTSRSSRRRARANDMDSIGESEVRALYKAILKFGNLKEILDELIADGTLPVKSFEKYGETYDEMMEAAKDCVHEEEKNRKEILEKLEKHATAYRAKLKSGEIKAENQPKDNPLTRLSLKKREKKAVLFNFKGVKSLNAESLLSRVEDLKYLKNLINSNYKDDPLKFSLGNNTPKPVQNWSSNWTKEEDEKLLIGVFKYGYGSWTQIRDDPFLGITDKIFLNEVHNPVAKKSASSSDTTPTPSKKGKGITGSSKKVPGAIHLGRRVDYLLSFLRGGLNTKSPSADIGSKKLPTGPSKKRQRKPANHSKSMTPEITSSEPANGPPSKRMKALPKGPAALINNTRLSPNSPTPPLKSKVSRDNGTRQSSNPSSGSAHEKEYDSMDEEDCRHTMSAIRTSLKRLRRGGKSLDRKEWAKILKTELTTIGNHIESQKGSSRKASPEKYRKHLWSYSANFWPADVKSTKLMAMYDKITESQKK

Protein translocase subunit SecA (Escherichia coli (strain K12)), sequence (P10408 whole entry): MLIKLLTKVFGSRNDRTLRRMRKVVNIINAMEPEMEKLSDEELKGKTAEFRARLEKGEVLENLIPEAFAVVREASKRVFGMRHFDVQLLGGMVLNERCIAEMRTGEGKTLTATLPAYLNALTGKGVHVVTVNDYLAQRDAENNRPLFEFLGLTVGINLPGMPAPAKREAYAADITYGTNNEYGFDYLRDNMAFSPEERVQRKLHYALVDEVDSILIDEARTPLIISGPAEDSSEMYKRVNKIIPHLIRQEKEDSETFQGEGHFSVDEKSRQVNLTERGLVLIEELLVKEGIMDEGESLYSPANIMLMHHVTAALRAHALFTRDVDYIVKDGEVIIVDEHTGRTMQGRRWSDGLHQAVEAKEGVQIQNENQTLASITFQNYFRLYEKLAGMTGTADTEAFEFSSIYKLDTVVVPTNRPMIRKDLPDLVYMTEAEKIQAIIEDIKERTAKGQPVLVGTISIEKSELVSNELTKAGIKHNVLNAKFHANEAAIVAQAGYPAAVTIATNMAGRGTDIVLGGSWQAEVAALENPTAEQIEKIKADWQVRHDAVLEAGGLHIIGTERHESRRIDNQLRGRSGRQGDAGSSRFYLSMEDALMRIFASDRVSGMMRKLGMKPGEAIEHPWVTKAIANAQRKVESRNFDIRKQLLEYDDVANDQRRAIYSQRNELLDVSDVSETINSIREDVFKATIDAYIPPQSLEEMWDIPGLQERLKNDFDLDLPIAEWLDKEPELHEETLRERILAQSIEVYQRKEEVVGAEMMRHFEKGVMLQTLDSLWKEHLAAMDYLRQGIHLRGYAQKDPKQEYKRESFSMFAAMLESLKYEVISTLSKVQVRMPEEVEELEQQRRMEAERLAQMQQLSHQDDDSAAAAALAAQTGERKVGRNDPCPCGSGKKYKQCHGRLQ

Row | Compound | Percent Effect [1] [%] | Percent Effect [2] [%] | Percent Effect [3] [%] | Percent Effect [4] [%] | Percent Effect (Trypanosoma cruzi) [%] | Percent Effect [5] [%] | Percent Effect [6] | Percent Effect (N/A) | Percent Effect (Homo sapiens) [%] | Percent Effect [7] [%] | Percent Effect [8] [%] | Percent Effect [9] [%]
1 | O=C(c1ccc(C2CCCO2)s1)N1Cc2ccccc2C1 (stereo not drawn) | -2.89 | -2.7 | -1.29 | 1.79 | -4.25 | -2.86 | 55.5% and 35.5% and 40.2% | 23.5% and 18.5% | -5.94 | -2.65 | 0 | 2.95
2 | Cc1cnn(CC2CN(c3cnc4ccccc4n3)CCO2)c1 (stereo not drawn) | -8.32 | 15.2 | 2.77 | 14.7 | 12 | -4.56 | 38.1% and 39.2% and 44.7% | 20.3% and 14.5% | 14.6 | 4.43 | 21.5 | -12.5
3 | CN(C(=O)Cc1ccc(NC(=O)NC2CCC2)cc1)c1ccccc1 | -9.26 | 5.26 | -0.53 | 9.14 | 4.58 | 0 | 41.9% and 43.6% and 48.1% | 15.8% and 14.9% | 9.37 | 4.25 | 15.6 | -19
4 | Cc1cc(N2CCN(CC(=O)N(C)C)CC2)nc(-c2ccncc2)n1 | -6.79 | 23.7 | -6.29 | -5.92 | 11 | -11.8 | 35.2% and 34.4% and 30.2% | 18.5% and 14.6% | 5.2 | 20.2 | 28.6 | -6.26
5 | Cc1ccc(NCc2cncc3c2CCN(C(=O)C2CC=CC2)C3)nn1 | -0.965 | 5.33 | -0.665 | 8.87 | 1.74 | -24.9 | 30.2% and 30.4% and 33.3% | 16.9% and 15.1% | -6.99 | 13.5 | 32.5 | -6.63
6 | Cc1noc(NC(=O)c2ccc(OC(F)(F)F)cc2)n1 | -1.74 | 18.4 | -0.843 | 1.75 | 2.52 | -4.68 | 75.9% and 76.1% and 72% | 32.7% and 35.8% | 75.7 | 15.3 | 28.4 | -3.4
7 | Cc1cc(C(=O)N2CCc3nnc(N)cc3C2)c(C)n1-c1cccnc1 | -9.46 | -46.8 | -58.5 | 7.86 | 0.923 | -2.37 | 33.5% and 37.5% and 48.3% | 14.7% and 15.2% | 12.2 | 9.38 | 10.1 | -5.27
8 | CCOCCCn1c(NC(=O)c2scnc2C)nc2ccccc21 | -9.29 | -5.2 | -17.4 | 23.1 | 11.1 | 4.27 | 92.3% and 90% and 93.7% | 69.6% and 70.1% | 68.6 | 7.77 | 21.9 | 72.8
9 | Cn1cc(-c2cnc(N3CCOCC3)nc2)cc1C(=O)O | -3.79 | 5.41 | 2.15 | 1.49 | 5.08 | 18.3 | 100% (2×) and 98.7% | 97.4% and 97.5% | 5.61 | 5.94 | 11 | -7.1
10 | CC(C1CC1)N(C)C(=O)c1cnc(-c2ccc3c(c2)OCO3)s1 (stereo not drawn) | -5.81 | 0 | 11.9 | 0.585 | -3.33 | -1.82 | 68.6% and 72.1% and 62.6% | 34.7% and 35.5% | 12.2 | -2.15 | -2.5 | -10.2
11 | NC(=O)c1nc(COc2ccc3c(c2)OCO3)no1 | 2.5 | 9.33 | 10 | 1.5 | -8.84 | -7.22 | 45% and 40.2% and 44% | 21.3% and 24% | 3.46 | 2.12 | 10.3 | -8.03
12 | CNC(=O)N1CC[C@@H]2CN(Cc3cccnc3)S(=O)(=O)[C@@H]2CC1 | -2.59 | 8.11 | 4.84 | -4.72 | 1.27 | 0.319 | 11.4% and 31.6% and 11.9% | 5.24% and 4.76% | -15.6 | 0 | 15.4 | 0.163
13 | Cc1noc(C2CCC3(CCN(C(=O)c4c(C)noc4C)CC3)O2)n1 (stereo not drawn) | -6.54 | 2.7 | -4.63 | 17.5 | 7.53 | -6.2 | 0.0858% | – | 5.82 | -4.3 | 11.1 | -1.92
14 | CC[C@@]1(O)CCN(C(=O)c2ccc(SC)cc2)C[C@H]1O | -4.3 | 4.17 | 0.43 | 1.71 | 6.9 | -0.442 | 10.9% | – | 3.45 | 4.21 | 5.13 | -3.41
15 | Cc1cnn(CC2CCCCN2C(=O)Cc2csc(C)n2)c1 (stereo not drawn) | -3.54 | -3.8 | 5.27 | 1.29 | -5.64 | -0.645 | 6.17% | – | 13.6 | 2.08 | -2.53 | -19.5
16 | Cc1cc(CN2CCOCS2(=O)=O)ccc1F | 2.12 | 5.41 | -2.01 | 3.16 | -5.21 | 4.29 | 16.4% | – | 9.21 | 4.76 | 4.88 | -2.56
17 | CC(c1ccc(F)c(F)c1)N1CCN(Cc2nccn2C)CC1 (stereo not drawn) | 0.457 | 20.8 | -8.62 | 5.23 | -7.68 | 5.69 | 8.62% | – | 40.9 | -5.83 | -2.44 | -9.27
18 | Cn1ncc2c(=O)[nH]c(CN3CCCC3c3cccs3)nc21 (stereo not drawn) | -2.36 | 20.2 | -1.76 | -3.9 | -5.38 | 1.14 | 5.32% | – | 15.9 | 7.39 | 11.4 | -5.13
19 | CC(C)c1nnc2n1CCN(CCCS(=O)(=O)c1ccccc1)C2 | -2.39 | 7.79 | 4.29 | 7.26 | 6.18 | -4.27 | 7.94% | – | 0.936 | 1.94 | 14.6 | -8.88
20 | CNC(=O)c1cnc(/C=C/c2cc(OC)c(OC)c(OC)c2)s1 | -3.62 | 16.2 | -4.03 | 8.07 | 1.56 | 21.2 | 16% | – | 40.4 | 9.9 | 18.3 | -13
21 | Cc1nccn1CC1CCCN1CCCc1nc(-c2cccs2)no1 (stereo not drawn) | -0.0404 | 21.6 | -8.26 | -4.35 | -2.92 | -11.6 | 13.3% | – | 36.5 | 3.45 | 13.6 | 2.34
